# Source: PubChem (several laboratories)
# This is a sample that favours compounds with a hit; in the whole collection about 4.4% have one here.
# Mot1-301 SUMO: inhibitors of SUMOylation pathway: yeast Mot1-301 growth rescue; AID 2716; growth rescue, % at 18.8 µM; actives 1% (n = 320,000); S. cerevisiae Mot1-301 growth rescue, ATP luminescence, 38.5C; percent above DMSO median, 100 means doubled;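 active = every valid replicate shows activation above 250% relative to neutral control wells; inactive = the rest, any valid replicate at or below 250%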;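 note: OY570 slx delta 5 strain wells were the positive control but not used for scaling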
# tim10-1 inh: tim10-1 yeast growth inhibition. S. cerevisiae tim10-1 ts strain growth, BacTiter-Glo, 24 h. inhibition, % at 20 µM. actives 2.2% (n = 330,000). AID 463190;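 active = inhibition of at least 40%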;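 note: mutant grown at 25 °C; 0% = DMSO wells with yeast and 100% = wells holding no yeast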
# tim23-1 inh: tim23-1 yeast growth inhibition. S. cerevisiae tim23-1 growth, BacTiter-Glo luminescence, 24 h. inhibition, % at 20 µM. actives 1.3% (n = 330,000);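 active = growth inhibition of the mutant yeast at or above 50%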;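 note: temperature-sensitive mutant grown at 25 °C; plate controls were DMSO-treated mutant yeast for no effect and medium wells lacking yeast for full effect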
# PfHsp90 set2: inhibits growth of yeast expressing Plasmodium falciparum Hsp90; inhibition, % at 9.4 µM; S. cerevisiae expressing PfHsp90, BacTiter-Glo ATP, 48 h; yeast lacking PDR1 and PDR3 efflux regulators; actives 0.32% (n = 310,000); AID 504621;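 active = every replicate shows inhibition above about 80%, whatever the replicate mean, limit read from the data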;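 note: 0% = DMSO neutral controls and 100% = 20 µM radicicol positive controls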
# TIM10 inh: TIM10 yeast growth inhibition; S. cerevisiae TIM10 strain growth, BacTiter-Glo luminescence, 24 h; inhibition, % at 10 µM; actives 1.4% (n = 330,000);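 active = inhibition of 40% or more at the single tested concentration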;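 note: wild-type TIM10 isogenic control strain grown at permissive 25 °C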
# tim10-1 confirm: confirmation of tim10-1 mutant yeast growth inhibitors; shares compounds with tim10-1 inh; actives 56% (n = 7,400); inhibition, % at 20 µM; S. cerevisiae tim10-1 ts strain growth, BacTiter-Glo, 24 h;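 active = inhibition of yeast growth at or above a set limit in either of two repeat tests at 20 µM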;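 note: tim10-1 mutant grown at permissive 25 °C to find synthetic lethal compounds; 0% = DMSO yeast wells and 100% = medium wells without yeast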
# TIM10 conf: TIM10 yeast growth inhibition, confirmed; shares compounds with TIM10 inh; S. cerevisiae tim10 strain growth, BacTiter-Glo luminescence, 24 h; inhibition, % at 10 µM; actives 63% (n = 4,600); AID 463215;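 active = inhibition of yeast growth at or above a set limit in either of two replicates at 10 µM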;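 note: this counterscreen used the strain with wild-type TIM10; 0% = yeast with DMSO and 100% = medium wells lacking yeast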
# tim23-1 conf: tim23-1 yeast growth inhibition, confirmed; actives 83% (n = 4,400); S. cerevisiae tim23-1 growth, BacTiter-Glo luminescence, 24 h; shares compounds with tim23-1 inh; AID 463218; inhibition, % at 20 µM;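 active = inhibition above about 39% in either of two replicate wells at 20 µM, limit read from the data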;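 note: temperature-sensitive tim23-1 mutant grown at 25 °C; 0% = DMSO wells with yeast and 100% = medium wells without yeast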
# Numbers without * were called inactive; i = inactive; / = no result shown.
SMILES,Mot1-301 SUMO,tim10-1 inh,tim23-1 inh,PfHsp90 set2,TIM10 inh,tim10-1 confirm,TIM10 conf,tim23-1 conf
CCCc1[nH][nH]c(=O)c1C(c1ccccc1)C(C#N)C#N (centres undefined),25.2,20.3,37.9,/,26.9,/,/,/
CCCc1ccc(C(=O)CCC(=O)NNC(=O)c2ccncc2)cc1,-3.5,4.4,-5.2,16.0,0.1,/,/,/
Cc1ccc(-n2nnnc2SCC(=O)N2CCc3ccccc3C2)cc1,/,45.9*,54.3*,13.7,40.7*,41.2*,33.5*,41.1*
CCCc1[nH]nc2c1C(c1ccc(OC)cc1OC)C(C#N)=C(N)O2 (centres undefined),-12.1,44.0*,51.2*,-3.7,47.3*,36.3*,37.5*,50.5*
CCCCCCCCn1c2c(c(=N)c3ccccc31)CCC2,/,60.4*,66.0*,13.5,25.5,51.2*,/,62.5*
C[C@H](CO)N1C[C@H](C)[C@@H](CN(C)S(=O)(=O)c2ccccc2)Oc2ccc(NC(=O)Nc3ccc4c(c3)OCO4)cc2C1=O,10.9,2.6,3.4,8.5,5.3,/,/,/
Cc1c(CC(=O)O)c(=O)oc2cc(OCc3ccc(Cl)cc3)ccc12,1.0,24.6,17.0,-5.0,6.4,/,/,/
c1csc(C(c2nnnn2C2CCCCC2)N2CCN(c3nc4ccccc4s3)CC2)c1 (centres undefined),/,/,/,72.4,/,/,/,/
CCOC(=O)C1=C(C)NC(=O)NC1c1ccc(-c2ccc(Cl)cc2)o1 (centres undefined),-9.0,16.0,15.7,-2.6,12.5,/,/,/
CC(C)(C)c1cc(-c2csc(Nc3ccccc3)[n+]2Cc2ccc(C(=O)O)cc2)cc(C(C)(C)C)c1O,-1.9,45.6*,54.1*,-137.5,38.4,57.0*,/,52.9*
Cc1cc(C)c(C#N)c(SCC(=O)c2ccccc2)n1,-5.6,23.8,13.1,-10.8,1.9,/,/,/
O=C(ONC1=NCCCCC1)c1ccc([N+](=O)[O-])cc1,15.2,51.6*,86.2*,3.5,83.2*,34.2*,84.2*,65.5*
COc1ccc2[nH]c3c4c(ccc3c2c1)C(=O)C=CC4=O,/,61.6*,75.7*,7.2,79.1*,77.0*,98.9*,-22.8
CC1C=CCC2C(=O)N(c3cccc(C(=O)Nc4ccc(F)cc4)c3)C(=O)C12 (centres undefined),-1.7,5.9,6.5,3.5,6.8,/,/,/
CCOc1c(Br)cc(/C=C2\N=C(C)OC2=O)cc1Br,1.6,61.4*,58.7*,3.7,28.2,32.5*,/,64.0*
O=[N+]([O-])c1cccc(-c2nc3ccccc3s/c2=N/O)c1,24.2,71.3*,82.1*,-98.8,57.3*,55.0*,69.1*,54.3*
O=C1Nc2ccc(Br)cc2/C1=C/C1CC=CCC1 (centres undefined),2.8,59.4*,59.4*,102.6*,58.7*,50.2*,70.5*,-22.2
Clc1cccc(N/N=C(\Cc2nc3ccccc3[nH]2)c2ccccc2)c1,28.1,40.3*,64.4*,-0.2,55.9*,-11.8,8.2,14.0
O=C(CCCSc1ccccc1)Nc1ccc(Cl)c(S(=O)(=O)N2CCOCC2)c1,2.4,4.1,-9.8,15.4,-11.2,/,/,/
CCCCCCCCCn1c2c(c(=N)c3c1CCC3)CCCC2,/,51.5*,79.9*,0.1,51.0*,55.9*,46.2*,83.2*
CC(=O)c1ccc2c(c1)CC1(C2)Cc2cc3c(cc2C1)C(=O)CC3 (centres undefined),/,/,/,-30.3,/,/,/,/
CC1=CN2C(=NC(=O)CC2(C)C(=O)N(CC(=O)NC2CCCC2)Cc2ccc(Cl)cc2)C=C1 (centres undefined),63.9,-11.5,6.1,-56.3,7.4,/,/,/
Cc1noc(/C=C/c2ccccn2)c1[N+](=O)[O-],67.0,52.9*,61.8*,-55.8,51.4*,61.6*,58.5*,53.8*
O=C(O)c1cn(-c2ccccc2)nc1-c1ccncc1,i,15.3,3.3,4.3,0.3,/,/,/
